Source: PubChem BioAssay (NCI)
Where “and” joins values, the source holds several entries; their conditions need not be identical. Equal values may be shown once. Compounds without any hit were thinned out: in the full panel of roughly 83,000, 20% have a hit.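 Values shown are percent growth following 48 h exposure of cells in 96-well plates to a single concentration of compound; below 10 was considered active.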 Calls of active or inactive are those of the source.

Tests used:
Test in all cases: NCI-60 one-dose screen, 48 h (100 = growth as untreated, 0 = no growth, -100 = all killed)
Details in all cases: 10 µM unless noted
T-47D breast = test system: T-47D breast
BT-549 breast = test system: BT-549 breast
MDA-MB-435 melanoma = test system: MDA-MB-435 melanoma
SW-620 colon = test system: SW-620 colon
MCF7 breast = test system: MCF7 breast
HCT-116 colon = test system: HCT-116 colon
KM12 colon = test system: KM12 colon
HCC-2998 colon = test system: HCC-2998 colon

| SMILES | growth (T-47D breast) | growth (BT-549 breast) | growth (MDA-MB-435 melanoma) | growth (SW-620 colon) | growth (MCF7 breast) | growth (HCT-116 colon) | growth (KM12 colon) | growth (HCC-2998 colon) |
| --- | --- | --- | --- | --- | --- | --- | --- | --- |
| CC1(C)[C@@H](OC(=O)CCC(=O)O)CC[C@]2(C)[C@H]3C(=O)C=C4[C@@H]5C[C@@](C)(C(=O)O)CC[C@]5(C)CC[C@@]4(C)[C@]3(C)CC[C@@H]12 | 90.6% (inactive) and 2.63% (active) | 99.7% (inactive) and -32.4% (active) | 98.8% (inactive) and -47.7% (active) | 109% (inactive) and -37.2% (active) | 91.2% (inactive) and 6.18% (active) | 95.4% (inactive) and -58.8% (active) | 97% (inactive) and -73.1% (active) | – |
| CN(C)CCC(=O)c1ccc(Cl)cc1 | 110% (inactive) and 97.4% (inactive) | 107% (inactive) and 98.8% (inactive) | 113% (inactive) and 110% (inactive) | 103% (inactive) and 108% (inactive) | 90.6% (inactive) and 86.2% (inactive) | 101% (inactive) and 102% (inactive) | 108% (inactive) and 109% (inactive) | 97.3% (inactive) |
| CN(C)c1ccc2nc3ccc(=[N+](C)C)cc-3sc2c1 | 11.8% (inactive) and 4.2% (active) and 27.3% (inactive) | 60.2% (inactive) and 69.8% (inactive) and 71.9% (inactive) | -43.7% (active) and -14% (active) and 52.5% (inactive) | 15.2% (inactive) and 15.3% (inactive) and 14.7% (inactive) | 12.7% (inactive) and -5.86% (active) and 7.47% (active) | 4.82% (active) and 4.09% (active) and 11.1% (inactive) | 36.6% (inactive) and 33% (inactive) and 48.2% (inactive) | – |
| Cc1cc(O)c(C(C)C)cc1S(=O)(=O)O (tested in a mixture with another compound) | 89.2% (inactive) and 58.9% (inactive) and 96.5% (inactive) | 96.8% (inactive) and -9.88% (active) and 113% (inactive) | 104% (inactive) and -12.6% (active) and 112% (inactive) | 109% (inactive) and 23.2% (inactive) and 102% (inactive) | 89.5% (inactive) and 4.62% (active) and 81.2% (inactive) | 85.9% (inactive) and 6.36% (active) and 104% (inactive) | 116% (inactive) and 13.2% (inactive) and 113% (inactive) | 91.7% (inactive) and -59% (active) and 112% (inactive) |
| CC(=O)Oc1cc(C(=O)O)cc(OC(C)=O)c1OC(C)=O | 101% (inactive) and 98.5% (inactive) | 110% (inactive) and 102% (inactive) | 116% (inactive) and 106% (inactive) | 103% (inactive) and 107% (inactive) | 102% (inactive) and 93% (inactive) | 100% (inactive) and 90.3% (inactive) | 112% (inactive) and 106% (inactive) | – |
| N#C/C(=C1C=C/C(=N/O)C(Br)=C/1)c1ccccc1 | 37.1% (inactive) | 36.2% (inactive) | -64.5% (active) | 12.7% (inactive) | 18.2% (inactive) | -14.7% (active) | -32.6% (active) | – |
| C/C(=N\NC(=O)c1ccncc1)c1ccccc1O | 30.8% (inactive) and 24.3% (inactive) | 52% (inactive) and 20.7% (inactive) | 50.5% (inactive) and 57.5% (inactive) | 34.2% (inactive) and 42.3% (inactive) | 13.2% (inactive) and 13.4% (inactive) | 5.77% (active) and 2.15% (active) | 31.9% (inactive) and 34.4% (inactive) | 25% (inactive) and 32.1% (inactive) |
| O=C(CN1CCOCC1)N1CCOCC1 | 110% (inactive) and 101% (inactive) | 96.9% (inactive) | 116% (inactive) and 101% (inactive) | 105% (inactive) and 109% (inactive) | 110% (inactive) and 105% (inactive) | 104% (inactive) and 107% (inactive) | 110% (inactive) and 106% (inactive) | – |
| CCOC(=O)Nc1ccc2c(c1)/C(=N\NC(N)=S)c1ccccc1-2 | 26.4% (inactive) and 31.3% (inactive) | 41.6% (inactive) and 82.6% (inactive) | 57.3% (inactive) and 59.9% (inactive) | 80.7% (inactive) and 81.2% (inactive) | 63% (inactive) and 70.6% (inactive) | 53.5% (inactive) and 71.4% (inactive) | 40.4% (inactive) and 54.2% (inactive) | 60.9% (inactive) and 68.9% (inactive) |
| CCC(O)c1ccccc1 (stereo not drawn) | 106% (inactive) and 102% (inactive) | 133% (inactive) | 89.8% (inactive) and 107% (inactive) | 109% (inactive) and 104% (inactive) | 103% (inactive) and 95.6% (inactive) | 86.7% (inactive) and 108% (inactive) | 116% (inactive) and 108% (inactive) | – |
| CN1CCN(CCC=C2c3ccccc3Sc3ccc(S(=O)(=O)N(C)C)cc32)CC1 | 77.4% (inactive) | 67.9% (inactive) and 70% (inactive) | 12.8% (inactive) and 6.78% (active) | 76.9% (inactive) and 74.2% (inactive) | 41.2% (inactive) and 71.9% (inactive) | 39.5% (inactive) and 45.1% (inactive) | 68.7% (inactive) and 73.4% (inactive) | 13.9% (inactive) and 14.4% (inactive) |
| COc1ccc(S(=O)(=O)N2CCOCC2)cc1NC(=O)c1[nH]c(C)c2c1CCCCC2=O | 107% (inactive) and 42% (inactive) | 116% (inactive) and 102% (inactive) | 105% (inactive) and 35.8% (inactive) | 103% (inactive) and 67.5% (inactive) | 91.1% (inactive) and 27.6% (inactive) | 109% (inactive) and 101% (inactive) | 110% (inactive) and 65% (inactive) | – |
| O=C1OC(Oc2ccc(Br)cc2)(c2ccccc2)c2ccccc21 (stereo not drawn) | 73.6% (inactive) and 76.6% (inactive) | 88.4% (inactive) and 120% (inactive) | 102% (inactive) and 79.5% (inactive) | 78.6% (inactive) and 66.5% (inactive) | 89% (inactive) and 101% (inactive) | 65.6% (inactive) and 54.6% (inactive) | 87.7% (inactive) and 76.3% (inactive) | 102% (inactive) and 87.3% (inactive) |
| Nc1ccccc1Nc1ccccc1 | 88.1% (inactive) and 83.5% (inactive) | 70.9% (inactive) and 58.4% (inactive) | 91.5% (inactive) | 106% (inactive) and 112% (inactive) | 93.8% (inactive) and 91.8% (inactive) | 86.6% (inactive) and 88.8% (inactive) | 85.8% (inactive) and 79.6% (inactive) | – |
| OCCN1CCN(CCO)CC1 | 89.8% (inactive) and 86% (inactive) and 118% (inactive) | 110% (inactive) and 89.5% (inactive) and 102% (inactive) | 113% (inactive) and 99.8% (inactive) and 115% (inactive) | 99.5% (inactive) and 103% (inactive) | 95.5% (inactive) and 95.1% (inactive) and 107% (inactive) | 104% (inactive) and 87.9% (inactive) and 98.8% (inactive) | 108% (inactive) and 96.8% (inactive) and 109% (inactive) | – |
| Nc1ccc2[nH]c(-c3ccccc3)cc(=O)c2c1 | 78% (inactive) | 81.2% (inactive) | -21.2% (active) | 57.6% (inactive) | 51.7% (inactive) | 81% (inactive) | 45.2% (inactive) | – |
| Cn1c(=O)c2[nH]c(CCCCCCCCc3nc4ccccc4[nH]3)nc2n(C)c1=O | 46.6% (inactive) and 44% (inactive) | 46.1% (inactive) and 54.1% (inactive) | 37% (inactive) and 52.2% (inactive) | 91.7% (inactive) and 91.2% (inactive) | 45.2% (inactive) and 50.7% (inactive) | 40.9% (inactive) and 56% (inactive) | 83.6% (inactive) and 91.1% (inactive) | – |
| Cc1cccc(/C=C\C(=O)c2ccc(Cl)cc2)c1 | 93.8% (inactive) and 91.9% (inactive) | 82.9% (inactive) | 95.6% (inactive) and 84.4% (inactive) | 89.3% (inactive) and 69% (inactive) | 51.5% (inactive) and 73.7% (inactive) | 52.5% (inactive) and 62.3% (inactive) | 96.3% (inactive) and 95.1% (inactive) | 95% (inactive) and 98.2% (inactive) |
| CC(=O)Nc1ccc2cc3ccc(NC(C)=O)cc3nc2c1 | 81.6% (inactive) and 69.9% (inactive) | 106% (inactive) and 92.9% (inactive) | 83.6% (inactive) and 92.6% (inactive) | 90% (inactive) and 91.3% (inactive) | 68.3% (inactive) and 85.1% (inactive) | 92.3% (inactive) and 81.3% (inactive) | 79.6% (inactive) and 89.5% (inactive) | 77.1% (inactive) |
| CC(CN=Cc1ccccc1O)N=Cc1ccccc1O (stereo not drawn) | 96.9% (inactive) and 94.2% (inactive) | 67.1% (inactive) and 118% (inactive) | 94% (inactive) and 122% (inactive) | 110% (inactive) and 96.8% (inactive) | 94.9% (inactive) and 95.8% (inactive) | 104% (inactive) and 102% (inactive) | 102% (inactive) and 113% (inactive) | – |
